Drawing on PubChem BioAssay (NCATS), this text covers Potency for 40 compounds.

Activity calls are given as the source filed them. Entries that show only a call come without a potency. Calls come from the whole dose curve; as a rule, active = well fitted curve in the direction sought with a large enough effect; inconclusive = small, poorly fitted or top-dose-only effect, or another doubt; inactive = no such curve, though single readings can be large or run the other way.
Potency is the fitted concentration of half-maximal effect.

The assay in a line: Validation qHTS assay for inhibitors of Activation Induced Cytidine Deaminase (AID): UDG Counterscreen signal (AID 1347427). The settings on record: biochemical UDG counterscreen, fluorescence signal; series mostly up to 115 µM. An excerpt: Assay Provider (PI) Patricia Gearhart Ph.D.
National Institute on Aging
National Institute of Health (NIH), Bethesda, MD
Assay Provider (PI) Rahul Kohli Ph.D.
Perelman School of Medicine
University of Pennsylvania, Philadelphia, PA
Activation-Induced Deaminase (AID) is a cytosine deaminase which converts cytosine into uracil within stretches of ssDNA. The presence of uracil in DNA initiates a cascade of mutagenic DNA repair to introduce point mutations and DNA double strand breaks. Specific targeting of AID to the immunoglobulin heavy chain loci (Igh) promotes mutagenesis in the antibody variable region for somatic hypermutation (SHM) or switch regions leading to class switch recombination (CSR). However, AID also plays a role in accumulating unnecessary mutations across the genome. Mis-targeting of AID results in the initiation of tumor development and leads to greater drug resistance among cancer cells when continually expressed. To identify an AID inhibitor, a small molecule library will be screened in collaboration with NCATS core facility at NIH. To confirm biological function, inhibitors will be examined in an in vitro murine B-cell activation assay and subsequent secondary validation screens. Top molecules will be further screened to identify inhibitory efficacy against a wild type primary splenocytes assay. Using these approaches, we hope to identify a small molecule with great efficacy and low toxicity for use as a molecular probe to further characterize AID's intricacies, or even as a therapeutic.
A FRET based analysis of cytosine deamination, was developed to identify potential inhibitors of AID catalytic activity. This screen has two signal output, Read 1 evaluates the AID inhibition response. The second readout (Read 2) evaluates UDG response and is uses as a counterscreen to exclude false positive inhibitors. Inhibition in AID and inactivity in the UDG signal is the desired outcome for this assay.
SEQUENCE No. (e.g., 1, 2, 3, etc.); […] (e.g., Cells, Incubation, Reagent, etc.); VALUE; DESCRIPTION
1a; Reagent; 3 uL; [4/3x] 1 uM AID/2.67 U/mL UDG
1b; Reagent; 3 uL; 2 U/mL UDG
1c; Reagent; 3 uL; 1 uM AID
2a; Compound; 46 nL; Follow-up plates (0.64 uM - 10 mM)
2b; Control; 46 nL; ATA ([…] - 10 mM)
3; Time; 10 min; incubation at room temperature
5; Time; 4 hr; incubation at room temperature
6; Reagent; 4 uL; [2x] 250 mM NaOH
7; Time; 15 sec; centrifuge at 1000 rpm
8; Time; 30 min; incubation at room temperature
9a; Detection; fluorescence (Read 1: AID); EnVision (PerkinElmer) plate reader, 540 excitation and 590 emission filters
9b; Detection; fluorescence (Read 2: UDG); EnVision (PerkinElmer) plate reader, 560 excitation and 665 emission filters
NOTES (numbers refer to sequence above)
1a; Reagents were dispensed in a medium-binding black solid-bottom Greiner plates (789176F) using a BioRptr liquid dispenser. Dispense 3 uL of [4/3x] 1 uM AID (provided by Kohli lab) and [4/3x] 2 U/mL UDG (NEB M0280L) into columns 1, 2, 5 to 48.
1b; Dispense 3 uL of [4/3x] 2 U/mL UDG into column 3.
1c; Dispense 3 uL of [4/3x] 1 uM AID into column 4.
2b; 10 mM Aurintricarboxylic Acid (Sigma A1895) (ATA, 8-point, n = 2, 1:2.5 dilution in column 2) double pin-transferred (Dip Factor = 2) using the Kalypsys (Wako USA) pintool equipped with a 1536 pinhead for a [final] range of 186 nM - 114 uM.
3; Room temperature incubation.
4; Dispense 1 uL of substrate mixture from the Kohli lab [4x] […] DJC20 and [4x] 250 nM DJC23 into columns 1 to 48 .
5; Room temperature incubation.
6; Dispense 4 uL of substrate mixture [2x] 250 mM NaOH into columns 1 to 48.
7; Centrifugation step to remove bubbles.
8; Room temperature incubation
9a; Fluorescence signal (column label AID) was read using the EnVision plate reader. Excitation filter = 540(8) nm, barcode = 311; Emission filter = 590(20) nm, barcode = 217; Mirror = D555, barcode = 405.
9b; Fluorescence signal (column label UDG) was read using the EnVision plate reader. […]
For the compound `CCNC(=O)[C@H]1O[C@@H](n2cnc3c(N)nc(NCCc4ccc(CCC(=O)O)cc4)nc32)[C@H](O)[C@@H]1O`, the Potency result was “inactive”.
Under `O=[N+]([O-])c1ccc2c(c1)S(=O)(=O)C=C2` stands “inactive”; under `O=C(O)/C=C/C(O)c1ccc(Cl)cc1` (stereo not given), “inactive”; under `CN(C)c1nc(N)c(C(=O)N=C(N)N)nc1Cl`, “inactive”.
Under `Fc1cccc(/C=N/N=C/c2cccc(F)c2)c1` stands “inactive”; under `NCCCS(=O)(=O)O`, “inactive”; under `CCCC1(C)C(C#N)(C#N)C1(C#N)C#N`, “inactive”.
In the case of `NC(=S)c1ccc[n+]([C@@H]2O[C@@H](COP(=O)([O-])OP(=O)(O)OC[C@H]3O[C@@H](n4cnc5c(N)ncnc54)[C@H](OP(=O)(O)O)[C@@H]3O)C(O)C2O)c1` (stereo not given in full), the Potency result was “inactive”.
With `CC(=O)/C=C1\C(=O)N(C)c2ccccc21`, the Potency entry is “inactive”.
For `O=Nc1ccc2oc(=O)ccc2c1`, the Potency result was “inactive”.
The entry for `COc1cc2nc(N3CCN(C(=O)OCc4ccccc4)C(C(=O)NC(C)(C)C)C3)nc(N)c2cc1OC` (stereo not given) is “inactive”; for `O=C(O)CC1CCCc2ccccc2C1O` (stereo not given) it is “inactive”.
For the compound `COc1cccc(C(=O)NCCN2CCN(c3ccc(Cl)cc3)CC2)c1`, the Potency result was “inactive”.
For the compound `O=c1[nH]c2cc(Cl)c(Cl)cc2[nH]c1=O`, the Potency result is “inactive”.
Take `N=C(N)SCCc1ccc(CCSC(=N)N)cc1`: the Potency result is “inactive”.
Regarding `COc1ccccc1N1CCN(CCN(C(=O)c2ccc(I)cc2)c2ccccn2)CC1`, the Potency entry was “inactive”.
As for `NO`, the Potency is 56.2 µM (active).
Turning to `Clc1ccc(N2CCN(Cc3cc4ccccn4n3)CC2)cc1`, the Potency result is “inactive”.
In the case of `N.N.O=C(O)C1(C(=O)O)CCC1.[Pt]`, the Potency result is “inactive”.
In the case of `CCCCCCCCCCCCCCCC(=O)OC(CC(=O)O)C[N+](C)(C)C` (stereo not given), the Potency entry was “inactive”.
As for `c1cnc2c(c1)ccc1cccnc12`, the Potency entry was “inactive”.
Under `COc1cc(SC)ccc1C(=O)N1CCC(Cc2ccccc2)CC1` stands “inactive”.
With `CCCCCC(O)c1cccc(OCc2ccc3ccccc3n2)c1` (stereo not given), the Potency result was “inactive”.
Under `O=C(O)c1cc([N+](=O)[O-])ccc1NCCCc1ccccc1` stands “inactive”.
As for `CC(C)CC(NP(=O)(O)O[C@@H]1O[C@@H](C)[C@H](O)[C@@H](O)[C@H]1O)C(=O)NC(Cc1c[nH]c2ccccc12)C(=O)O` (stereo not given in full), the Potency entry was “inactive”.
For the compound `CN1CCC[C@H]1c1cccnc1`, the Potency entry is “inactive”.
Regarding `Cc1cc(NC2CCCCC2)nc(-n2nc(C)cc2C)n1`, the Potency result is “inactive”.
For `CN=c1nc(-c2ccccc2)n(-c2ccccc2)s1`, the Potency entry is “inactive”.
In the case of `Nc1nc(SCc2ccc([N+](=O)[O-])cc2)c2ncn([C@@H]3O[C@H](CO)[C@@H](O)[C@H]3O)c2n1`, the Potency entry is “inactive”.
With `NCCCCC(=O)O`, the Potency entry is “inactive”.
In the case of `CN1C2CCC1CC(OC(=O)C(O)c1ccccc1)C2` (stereo not given), the Potency result was “inactive”.
For the compound `c1ccc(-c2ccccn2)nc1`, the Potency result is “inactive”.
As for `CCc1c(C(=O)NCCc2ccc(N3CCCCC3)cc2)[nH]c2ccc(Cl)cc12`, the Potency result was “inactive”.
Regarding `OCC1O[C@H](O)C(Cl)C(O)C1O` (stereo not given in full), the Potency result is “inactive”.
`C#CCN1C(C)=C(C(=O)OC)C(c2cccc([N+](=O)[O-])c2)C(C(=O)OCC)=C1C` (stereo not given): the Potency result is “inactive”.
For `Cc1cc(NC(=O)Nc2ccc3c(ccn3C)c2)sn1`, the Potency result is “inactive”.
`NCCSSCCN`: the Potency entry was “inactive”.
Regarding `CN1CCc2cccc3c2C1Cc1ccc(O)c(O)c1-3` (stereo not given), the Potency result was “inactive”.
With `CN1CC(=O)N/C1=N/C(=O)Nc1cccc(Cl)c1`, the Potency entry was “inactive”.
For the compound `CC(C)NC[C@@H](O)c1ccc(O)c(O)c1`, the Potency result was “inactive”.
